# Measurements: PubChem BioAssay AID1159580 (chemical genetic matrix, 2015)
# In all, about 5,500 compounds went through this assay and about 2,000 (36%) were called active. Roughly 18% stayed inconclusive and do not appear here. The list shows a part of the results. Unmarked numbers belong to inactive results. Rule as the data show it: active = normalized growth mostly below about 0.91 (no sharp cut-off); inconclusive = no clear call, values can overlap the other calls; inactive = mostly above about 0.92.
# Test: chemical genetic growth profiling, strain panel (AID 1159580);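 also: tested at 20 µM; growth read once vehicle control cultures reached saturation at 30 °C; 1 = growth at the plate median or of vehicle wells; lower values mean less growth of the strain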
# Conditions: growth OD
# [1] = S. cerevisiae deletion strains, locus YAL013W, strain DEP1, active compounds read low
# [2] = S. cerevisiae deletion strains, locus YBR229C, strain ROT2, active compounds read low
# [3] = S. cerevisiae deletion strains, locus YDL101C, strain DUN1, active compounds read low
# [4] = S. cerevisiae deletion strains, locus YDL134C, strain PPH21, active compounds read low
# [5] = S. cerevisiae deletion strains, locus YDR150W, strain NUM1, active compounds read low
# [6] = S. cerevisiae deletion strains, locus YEL061C, strain CIN8, active compounds read low
# [7] = S. cerevisiae deletion strains, locus YGR078C, strain PAC10, active compounds read low
# [8] = S. cerevisiae deletion strains, locus YGR229C, strain SMI1, active compounds read low
# [9] = S. cerevisiae deletion strains, locus YHR030C, strain SLT2, active compounds read low
# [10] = S. cerevisiae deletion strains, locus YHR087W, strain rtc3, active compounds read low
# [11] = S. cerevisiae deletion strains, locus YJR043C, strain POL32, active compounds read low
# [12] = S. cerevisiae deletion strains, locus YJR075W, strain HOC1, active compounds read low
# [13] = S. cerevisiae deletion strains, locus YLR039C, strain RIC1, active compounds read low
# [14] = S. cerevisiae deletion strains, locus YLR058C, strain SHM2 (second series), active compounds read low
# [15] = S. cerevisiae deletion strains, locus YLR085C, strain ARP6, active compounds read low
# [16] = S. cerevisiae deletion strains, locus YLR262C, strain YPT6, active compounds read low
# [17] = S. cerevisiae deletion strains, locus YML094W, strain GIM5, active compounds read low
# [18] = S. cerevisiae deletion strains, locus YMR219W, strain ESC1, active compounds read low
# [19] = S. cerevisiae deletion strains, locus YMR263W, strain SAP30, active compounds read low
# [20] = S. cerevisiae deletion strains, locus YNL128W, strain TEP1, active compounds read low
# [21] = S. cerevisiae deletion strains, locus YNL153C, strain GIM3, active compounds read low
# [22] = S. cerevisiae deletion strains, locus YNL298W, strain CLA4 (second series), active compounds read low
# [23] = S. cerevisiae deletion strains, locus YNL322C, strain KRE1, active compounds read low
# [24] = S. cerevisiae deletion strains, locus YNR030W, strain Alg12, active compounds read low
# [25] = S. cerevisiae deletion strains, locus YOL006C, strain TOP1, active compounds read low
# [26] = S. cerevisiae deletion strains, locus YPL055C, strain LGE1, active compounds read low
# [27] = S. cerevisiae deletion strains, locus YPL241C, strain CIN2, active compounds read low
# [28] = S. cerevisiae deletion strains, locus YPR135W, strain CTF4, active compounds read low
smiles,measurement,setting,value
COc1cc(C2OC(c3cc(C)ccc3[N+](=O)[O-])=NN2C(C)=O)cc(OC)c1OC (stereo not given),normalized growth,[1],0.986
same,normalized growth,[2],0.975
same,normalized growth,[3],1.04
same,normalized growth,[4],0.999
same,normalized growth,[5],0.993
same,normalized growth,[6],0.941
same,normalized growth,[7],1
same,normalized growth,[8],0.999
same,normalized growth,[9],0.948
same,normalized growth,[10],0.963
same,normalized growth,"S. cerevisiae deletion strains, locus YJL187C, strain SWE1, active compounds read low",0.98
same,normalized growth,[11],1
same,normalized growth,[12],0.999
same,normalized growth,"S. cerevisiae deletion strains, locus YKL190W, strain CNB1, active compounds read low",0.993
same,normalized growth,[13],0.969
same,normalized growth,[14],0.978
same,normalized growth,[15],0.967
same,normalized growth,[16],0.948
same,normalized growth,[17],0.98
same,normalized growth,[18],0.984
same,normalized growth,[19],0.999
same,normalized growth,[20],0.991
same,normalized growth,[21],1.02
same,normalized growth,[22],1.01
same,normalized growth,[23],0.993
same,normalized growth,[24],0.985
same,normalized growth,[25],0.924
same,normalized growth,[26],0.972
same,normalized growth,[27],1.01
same,normalized growth,[28],1.04
N#CC(NCc1ccccc1)c1ccc(Cl)c(Cl)c1 (stereo not given),normalized growth,[1],1
same,normalized growth,[2],0.983
same,normalized growth,[3],0.974
same,normalized growth,[4],0.848 (active)
same,normalized growth,[5],0.923
same,normalized growth,[6],0.985
same,normalized growth,[7],0.984
same,normalized growth,[8],0.989
same,normalized growth,[9],0.887
same,normalized growth,[10],1.01
same,normalized growth,[11],1.01
same,normalized growth,[12],0.968
same,normalized growth,[13],0.929
same,normalized growth,[14],0.995
same,normalized growth,[15],0.977
same,normalized growth,[16],0.957
same,normalized growth,[17],0.958
same,normalized growth,[18],0.998
same,normalized growth,[19],0.974
same,normalized growth,"S. cerevisiae deletion strains, locus YMR307W, strain GAS1, active compounds read low",0.818
same,normalized growth,[20],0.994
same,normalized growth,[21],0.98
same,normalized growth,[22],0.96
same,normalized growth,[23],1.01
same,normalized growth,[24],0.968
same,normalized growth,[25],0.982
same,normalized growth,[26],0.988
same,normalized growth,[27],0.938
same,normalized growth,[28],0.938
same,normalized growth,"S. cerevisiae strains, strain wild type, active compounds read low",1
